Experimental data reported in PMC12548414.
Screen size: about 1,600 compounds; about 20 (1%) showed an effect of 50% or more. Many of the other results were omitted from the sample, so strong results are more common in it than they were.

Tested on: T1, E. coli pLC1021 (luc-trpAt trans-translation reporter)
T1 construct: pLC1021 luc-trpAt reporter strain
Parameters: species or system Escherichia coli pLC1021; luc-trpAt non-stop luciferase reporter; luminescence rises when trans-translation is inhibited; normalized to KKL-35 and DMSO
Details: reporter signal, KKL-35 = 100%; rise means trans-translation inhibition; 2 h, 20 µM
Summary of the method: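 Luminescence (560 nm, 10 min after Bright-Glo) reports luciferase that escapes trans-translation tagging, measured after 2 h room-temperature treatment with 20 µM compound. Each plate was scaled between DMSO (negative) and 20 µM KKL-35 (positive) controls. Compounds scoring one standard deviation above the median counted as positive; at least two biological repeats.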

| SMILES | % activation [%] |
| --- | --- |
| NC1CCc2nc(-c3cccnc3)nc(Nc3cccc(C(F)(F)F)c3)c2C1 (stereo not shown) [KKL-0530] | 124 |
| COC(=O)[C@@H]1Cc2c([nH]c3ccccc23)[C@H]2C[C@H](NCc3cccnc3)C[C@@H](c3ccc(C(F)(F)F)cc3)N21 [KKL-1613] | 0 |
| CCCCCCn1c(=O)c(C(=O)Nc2nc(CC(=O)OCC)cs2)c(O)c2ccccc21 [KKL-0986] | 0 |
| CCn1cc(C(=O)O)c(=O)c2cc(F)c(N3CCN(C(S)=Nc4cc(C(F)(F)F)ccc4Cl)CC3)cc21 [KKL-1476] | 5 |
| O=C(CCCSc1ccccc1)Nc1nc(-c2ccccn2)cs1 [KKL-0800] | 1 |
| N#Cc1cc(Oc2ccc(OCc3ccccc3)cc2)c([N+](=O)[O-])cc1C#N [KKL-0738] | 5 |
| O=C(Nc1ccn(Cc2ccc(Cl)cc2)n1)c1ccc2c(c1)OCO2 [KKL-0566] | 0 |
| O=C(Nc1ccco1)N1CCN(Cc2cccs2)CC1 [KKL-1841] | 1 |
| Cc1cc(Nc2ccccc2)n(-c2nc3ccccc3[nH]2)n1 [KKL-0835] | 21 |
| CSc1ncc(C(=O)NC2(c3ccccc3)CCCC2)cn1 [KKL-0465] | 0 |
| COc1ccc(C(C)(C)C)cc1N=C(S)Nc1ccc(Cl)c(Cl)c1 [KKL-1535] | 0 |
| Cc1ccc2nc(C(F)(F)F)c(C(=O)NCc3cccc(OC(C)C)c3)n2c1 [KKL-1772] | 2 |
| c1ccc(CCNc2ccnc3cc4ccccc4cc23)cc1 [KKL-1051] | 0 |
| CCOC(=O)c1ccc(NC(S)=Nc2ccc(Oc3ccccc3)cc2)cc1 [KKL-1317] | 0 |
| CSc1nccc(N2CCCC(CCC(=O)NCc3ccc(F)c(F)c3)C2)n1 (stereo not shown) [KKL-0346] | 0 |
| Clc1cc(Br)ccc1OCCCCn1ccnc1 [KKL-1286] | 0 |
| O=C(O)c1ccc(NC(=S)NC(=O)c2ccc(-c3ccccc3)cc2)cc1 [KKL-1292] | 0 |
| CCC(NC(=O)c1cnc(C(C)(C)C)nc1)c1ccc(F)cc1 (stereo not shown) [KKL-0932] | 5 |
| Cc1[nH]c2ccccc2c1/C=C1\SC(=N)N(c2nccs2)C1=O [KKL-1143] | 6 |
| CCC(C)NCCCOc1ccc(Cl)c2ccccc12 (stereo not shown) [KKL-1428] | 0 |
| Cc1cc(=O)oc2cc(OCC(=O)OC3CCCCC3)ccc12 [KKL-1250] | 7 |
| COC(=O)C(CCSC)NC(=O)c1cc(COc2ccc(F)cc2Cl)on1 (stereo not shown) [KKL-0497] | 9 |
| O=C(Nc1ccc(Cl)cc1)c1cc2c(cc1O)[nH]c1ccccc12 [KKL-0896] | 102 |
| CC(C)(C)c1ccc(C(=O)NC(=S)Nc2ccc(C(=O)O)cc2)cc1 [KKL-1314] | 0 |
| CN(CC1Cc2ccccc2CN1C)C(=O)c1cc(COc2cncc(Cl)c2)on1 (stereo not shown) [KKL-1186] | 0 |

| SMILES | % activation [%] |
| --- | --- |
| FC(F)(F)c1cccc(-n2cc(-c3ccccc3)c3c(NCc4cccnc4)ncnc32)c1 [KKL-1573] | 0 |
| CN(C)S(=O)(=O)c1ccc(C(=O)Nc2nnc(-c3ccc(Cl)s3)o2)cc1 [KKL-1747] | 1 |
| O=C(C[n+]1nc(CNc2ccc(Cl)cc2)n2c1CCCCC2)c1ccc(Br)cc1 [KKL-1021] | 9 |
| CN(C)c1ccc(N=Nc2nc3ccccc3n2C)cc1 [KKL-1056] | 0 |
| O=C(NCc1ccco1)N1CCN(Cc2ccc(Cl)s2)CC1 [KKL-1727] | 3 |
| COc1cccc(O)c1CN1CCC(C(=O)Nc2ccc(-c3cccc(C)c3)cc2)CC1 [KKL-0508] | 0 |
| COCc1nnc(NC(=O)c2nnn(-c3ccccc3F)c2C)s1 [KKL-0547] | 0 |
| Cc1cc([N+](=O)[O-])ccc1NC(=O)CN1C2CCC1CC(NC(=O)NC13CC4CC(CC(C4)C1)C3)C2 (stereo not shown) [KKL-1619] | 0 |
| CCc1ccc(CCC(=O)Nc2ccc(C)cc2)o1 [KKL-1248] | 0 |
| Cc1c(C(=O)NC(=S)Nc2ccc(Oc3ccc(Cl)cc3)cc2)cccc1[N+](=O)[O-] [KKL-0735] | 17 |
| Cc1nn2c(O)cc(C(C)(C)C)nc2c1-c1ccccc1 [KKL-0891] | 17 |
| Cc1ccc2cc3c(nc2c1C)OC(=O)N(C1CCCC1)C3 [KKL-0690] | 1 |
| CC1CCc2sc3ncnc(NCCc4ccccc4)c3c2C1 (stereo not shown) [KKL-0868] | 2 |
| Cc1cc(C)nc(/N=C(\N)Nc2cc(Cl)ccc2Oc2ccccc2)n1 [KKL-0289] | 0 |
| O=C(Cc1ccc(F)cc1)Nc1nc(-c2ccccn2)cs1 [KKL-1688] | 13 |
| Fc1ccc(Nc2nc(-c3ccccn3)cs2)cc1 [KKL-0715] | 18 |
| O=C(COc1cccc(F)c1)Nc1nc(-c2ccccn2)cs1 [KKL-1787] | 5 |
| CCCCc1cccc(C(=O)Nc2nnc(S(=O)(=O)CCCC)s2)n1 [KKL-1853] | 6 |
| CCN1CCN(c2cc3c(cc2F)c(=O)c(C(=O)O)cn3C2CC2)CC1 [KKL-0903] | 6 |
| O=C(Oc1cccc2cccnc12)C(Cc1ccccc1)N1C(=O)C2C3CCC(C3)C2C1=O (stereo not shown) [KKL-1364] | 9 |
| O=C(/C=C/c1cccc(C(F)(F)F)c1)Nc1cccc(C(F)(F)F)c1 [KKL-1369] | 0 |
| COC(=O)COc1ccc(NC(=O)c2ccccc2I)cc1 [KKL-1569] | 0 |
| Cc1ccc(C(=O)Oc2ccc(Cl)c3cccnc23)cc1[N+](=O)[O-] [KKL-1383] | 0 |
| O=C(Oc1c(Cl)cc(Cl)c2cccnc12)c1ccco1 [KKL-1639] | 0 |
